GLS inh – qHTS for Inhibitors of Glutaminase (GLS) | Potency, µM (doses to about 45.5 µM), most hits filed as inhibitors | actives 0.21% (n = 410,000) | Glutaminase kidney isoform, mitochondrial (Homo sapiens), O94925 | GLS enzymatic activity, qHTS titration
Target sequence (O94925 whole entry, looked up, canonical isoform): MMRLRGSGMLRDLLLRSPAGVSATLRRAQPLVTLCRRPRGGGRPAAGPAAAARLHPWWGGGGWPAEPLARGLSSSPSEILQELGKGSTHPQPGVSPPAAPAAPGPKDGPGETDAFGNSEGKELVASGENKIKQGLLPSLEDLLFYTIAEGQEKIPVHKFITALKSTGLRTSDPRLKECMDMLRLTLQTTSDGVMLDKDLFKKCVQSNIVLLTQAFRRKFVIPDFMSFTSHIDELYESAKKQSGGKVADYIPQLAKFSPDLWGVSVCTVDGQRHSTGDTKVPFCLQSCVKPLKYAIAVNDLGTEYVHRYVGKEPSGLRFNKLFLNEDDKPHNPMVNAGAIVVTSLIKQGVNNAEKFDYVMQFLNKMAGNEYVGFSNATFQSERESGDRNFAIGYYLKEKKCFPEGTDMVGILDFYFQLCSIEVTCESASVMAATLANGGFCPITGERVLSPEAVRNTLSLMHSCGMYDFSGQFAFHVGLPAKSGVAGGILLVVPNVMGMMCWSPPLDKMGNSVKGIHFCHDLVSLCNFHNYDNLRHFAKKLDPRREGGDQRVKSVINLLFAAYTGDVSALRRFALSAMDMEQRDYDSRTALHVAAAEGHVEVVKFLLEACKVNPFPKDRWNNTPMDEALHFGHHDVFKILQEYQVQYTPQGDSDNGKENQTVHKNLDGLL
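Glutamate formation by hKGA was monitored fluorometrically using coupled glutamate oxidase, HRP and Amplex Red. Substrate was added as 1 mM L-glutamine solution; incubation was 30 min at RT after an initial read.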
POLH inh – qHTS for Inhibitors of Polymerase Eta; recombinant Pol eta, fluorescent DNA replication assay; Potency, µM (doses to about 114 µM), hits mostly inhibitors; DNA polymerase eta (Homo sapiens), Q9Y253; actives 1.2% (n = 390,000)
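Fluorescent replication assay: 50 nM final substrate added after a 15 min room-temperature compound preincubation with 10 nM enzyme. Signal taken at 0 min and again at 10 min.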
POLK inh – qHTS for Inhibitors of Polymerase Kappa; Potency, µM (highest dose often 107 µM), actives largely listed as inhibitors; AID 588579, 2011; purified Pol kappa, fluorescent DNA synthesis assay, 10 min; DNA polymerase kappa (Homo sapiens), Q9UBT6; actives 0.53% (n = 400,000)
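Enzyme at 10 nM met test compounds for 15 min at room temperature. Substrate addition (50 nM final) began the reaction, which was monitored by fluorescence at 0 and 10 min.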
Pol beta inh – qHTS Assay for Inhibitors of DNA Polymerase Beta. P06746. Pol beta primer extension/strand displacement, fluorescence kinetic. Potency, µM (titrated, usually from 114 µM), hits mostly inhibitors. actives 1.3% (n = 340,000)
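Preincubation: enzyme (10 nM) with compound, 15 min, RT. Reaction: substrate added to 50 nM final. Reads: 0 and 10 min. Analysis: normalized, Hill fit.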
APEX1 inh – qHTS Assay for Inhibitors of the Human Apurinic/apyrimidinic Endonuclease 1 (APE1); recombinant APE1, TAMRA/BHQ-2 abasic DNA cleavage fluorescence; actives 0.35% (n = 350,000); Potency, µM (doses to about 65.8 µM), most hits filed as inhibitors; DNA repair nuclease/redox regulator APEX1 (Homo sapiens), P27695; further: nearly all actives have a fitted effect of over 55% in size
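Readout is kinetic fluorescence (ex 525, em 598 nm) from cleavage of 50 nM TAMRA/BHQ-2 THF abasic duplex by 0.75 nM APE1, compound added 15 min beforehand at RT.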
POLI inh – qHTS for Inhibitors of Polymerase Iota; DNA polymerase iota (Homo sapiens), Q9UNA4; Pol iota fluorescent replication assay, 10 min; Potency, µM (doses to about 115 µM), usual class: inhibitors; actives 1% (n = 390,000); AID 588590, 2011
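Fluorescent replication assay read twice, at 0 min and 10 min after adding 50 nM (final) substrate. Enzyme (10 nM) and compounds were first incubated 15 min at room temperature; enzyme-free buffer wells were negative controls.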
A number is an active result. Rows were chosen to be rich in hits. Some 2.4% of all compounds tested hit in one or more screens of this group. The call rests on the fitted dose curve; in most records, active means well fitted curve in the direction sought with a large enough effect; inconclusive means small, poorly fitted or top-dose-only effect, or another doubt; inactive means no such curve, though single readings can be large; an effect the other way counts as inactive or inconclusive.

Screening COc1ccc2cc(S(=O)(=O)n3cnc(C)c3)ccc2c1 returned GLS inh inactive, POLH inh inactive, POLK inh inactive, Pol beta inh inactive, APEX1 inh inactive and POLI inh inactive.
For O=C(NCc1ccco1)c1cc2c(s1)CCCCC2 the results were GLS inh inactive, POLH inh inactive, POLK inh inactive, Pol beta inh 28µM, APEX1 inh inactive and POLI inh inconclusive.
`Cc1cc(C(=O)NNS(=O)(=O)c2cc(C(=O)O)ccc2Cl)c(C)n1-c1ccccc1` gave GLS inh 20µM, POLH inh 22µM, POLK inh inconclusive, APEX1 inh inactive and POLI inh inconclusive.
`Nc1c(O)ccc2c1C(=O)c1ccccc1C2=O` gave GLS inh inactive, POLH inh inconclusive, POLK inh 79.4µM, Pol beta inh 50.1µM, APEX1 inh inactive and POLI inh inconclusive.
CC(C)CS(=O)(=O)C1=NSC2=NC(=O)/C(=C\c3ccc(OC(=O)c4ccco4)cc3)C(=N)N21 was read as GLS inh inactive, POLH inh 56µM, POLK inh inactive, Pol beta inh inactive, APEX1 inh inactive and POLI inh inactive.
`COc1ccc(-c2nc3c(C#N)c[nH]n3c2NC2CCCCC2)cc1` gave GLS inh 12.6µM, POLH inh inactive, POLK inh inactive, Pol beta inh inactive and POLI inh inconclusive.
Cc1ccnc(N2C(=O)c3ccccc3C2Nc2cccc(C)c2C)c1 (stereo unspecified) was read as GLS inh inactive, POLH inh inactive, POLK inh inactive, Pol beta inh inactive, APEX1 inh inactive and POLI inh inactive.
Screening COc1cc(/C=C2/SC(=S)N(CC(=O)O)C2=O)ccc1OCC(=O)Nc1ccc(C)c(C)c1 returned Pol beta inh inconclusive and APEX1 inh 4.7µM.
Screening O=c1cc(-c2ccc(O)cc2)oc2c([C@@H]3O[C@H](CO)[C@@H](O)[C@H](O)[C@H]3O)c(O)c([C@@H]3O[C@H](CO)[C@@H](O)[C@H](O)[C@H]3O)c(O)c12 returned GLS inh inactive, POLH inh inactive, POLK inh inactive, Pol beta inh inactive, APEX1 inh inconclusive and POLI inh inactive.
CC(=O)N(C)c1ccc(/C=C2\C=Cc3ccccc32)cc1 was read as POLK inh inactive and POLI inh inactive.
For COc1ccccc1Oc1ccc2c(c1)C(=O)N(c1ccccc1)C2=O the results were GLS inh inconclusive, POLH inh inactive, POLK inh inactive, Pol beta inh inactive, APEX1 inh inactive and POLI inh inactive.
CCOC(=O)C1CCN(C(=O)Nc2ccc3c(c2)nc(C)n3C)CC1 was read as GLS inh inactive, POLH inh inactive, POLK inh inactive, Pol beta inh inactive, APEX1 inh inactive and POLI inh inactive.
Screening Cc1ccc(C2=NOC(=O)/C2=C\c2ccc(C)o2)cc1 returned GLS inh inconclusive, POLH inh 79µM, POLK inh inactive, Pol beta inh inactive, APEX1 inh inactive and POLI inh inconclusive.
For Cc1ccc(S(=O)(=O)NCCC(=O)NC2CCCCC2C)cc1 (stereo unspecified) the results were GLS inh inactive, POLH inh inactive, POLK inh inactive, APEX1 inh inactive and POLI inh inactive.
Screening COc1cccc(C(=O)NC2CC3CCCC(C2)N3CC(=O)Nc2ccccc2)c1 (stereo unspecified) returned GLS inh 6.31µM, POLH inh inconclusive, POLK inh inactive, Pol beta inh 39.8µM, APEX1 inh inconclusive and POLI inh inconclusive.
For CC(=O)NN1C(=O)c2ccc(Oc3ccc4c(c3)C(=O)N(NC(C)=O)C4=O)cc2C1=O the results were Pol beta inh 11µM and APEX1 inh inactive.
`COc1cc(OC)cc(C(=O)OCC(=O)NCc2ccco2)c1` gave GLS inh inactive, POLH inh inconclusive, POLK inh inactive, APEX1 inh inactive and POLI inh 45µM.
Screening O=C(Nc1ccc2cn[nH]c2c1)c1c(Cl)cccc1Cl returned GLS inh inactive, POLH inh inactive, POLK inh inactive, Pol beta inh inactive, APEX1 inh inactive and POLI inh inactive.
`Cc1nc(-c2ccncc2)sc1C(=O)Nc1ccc(Br)cc1` gave GLS inh inactive, POLH inh inactive, POLK inh inactive, Pol beta inh 16µM, APEX1 inh inactive and POLI inh inactive.
O=C(NCc1ccccc1)c1ccc2c(=O)n(CC3CCCO3)c(=S)[nH]c2c1 (stereo unspecified) was read as GLS inh inactive, POLH inh inactive, POLK inh inactive, Pol beta inh inactive, APEX1 inh inactive and POLI inh inactive.
Screening Cc1cccc(-c2nnn3c2nc(NCCc2ccc(S(N)(=O)=O)cc2)c2ccccc23)c1 returned GLS inh inactive, POLH inh inconclusive, POLK inh inactive, Pol beta inh 10µM, APEX1 inh inactive and POLI inh inconclusive.
Screening Cc1nc2cncnc2n(Cc2ccc(F)cc2)c1=O returned POLK inh inactive and APEX1 inh inactive.
`CC1(C)Cc2c(C#N)c(N3CCN(C(=O)c4ccccc4)CC3)nc(-c3ccco3)c2CS1` gave GLS inh inactive, POLH inh 32µM, POLK inh inactive, Pol beta inh 28µM, APEX1 inh inactive and POLI inh inconclusive.
Screening O=C1OC(/C(=C\Nc2ccc(F)cc2F)[N+](=O)[O-])c2ccccc21 (stereo unspecified) returned GLS inh inactive, POLH inh inconclusive, POLK inh inactive, Pol beta inh inconclusive, APEX1 inh inactive and POLI inh inactive.
Cc1ccc2ccc3c(c2n1)NS(=O)(=O)c1ccc(C(F)(F)F)cc1-3 was read as POLK inh inactive and POLI inh inconclusive.
Cc1ccc(S(=O)(=O)NN=Cc2ccco2)cc1 was read as GLS inh inactive and POLH inh inactive.
For CC(O)CNc1nc2c(c(=O)n(Cc3ccc(Cl)cc3)c(=O)n2C)n1C (stereo unspecified) the results were GLS inh 11µM, POLH inh inactive, POLK inh inactive, Pol beta inh inactive, APEX1 inh inactive and POLI inh inactive.
For COc1cc(OC)cc(C(=O)NCC(=O)OCC(=O)NCc2ccco2)c1 the results were GLS inh inactive, POLH inh inconclusive, POLK inh inconclusive, APEX1 inh inactive and POLI inh 79µM.
